We go through 40 compounds from PubChem BioAssay (NCATS).

Records with an inconclusive call do not appear. Activity calls are given as the source filed them. Calls come from the whole dose curve; as a rule, active = well fitted cell-killing curve with a large enough effect; inconclusive = small, poorly fitted or top-dose-only effect, or effect the other way; inactive = no such curve, though single readings can be large or run the other way.
Potency is the fitted concentration of half-maximal effect.

This experiment in a line: Viability qHTS for spleen associated tyrosine kinase inhibitor (SYKi) naive MV4-11 cells (AID 1963823). Note: nearly all actives have a fitted effect of over 40% in size. To be noted: MV4-11 AML viability, CellTiter-Glo luminescence, 72 h; series mostly up to 45 µM; viability (% of control): at the top concentration. The gist of the method: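 qHTS, SYK inhibitor-naive MV4-11; 500 cells/well; 72 hr compound exposure, 37 C; CellTiter-Glo added, 10 min RT; luminescence read.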
Consider `CC1CCC2C(C)(C)C(O)CCC2(C)C12Cc1c(O)cc3c(c1O2)CN=C3N` (stereo not given), for which the “viability (% of control)” value is 71.2% (inactive).
Still for that read-out and setting: for `C=CC1(C)C=C2CCC3C(C)(C)C(O[C@@H]4O[C@@H](CO)[C@H](O)[C@H]4O)CCC3(C)C2CC1O[C@@H]1O[C@H](C)[C@H](O)[C@H](O)[C@H]1O` (stereo not given in full) the value was 68.7% [at 17.3 µM] (inactive); for `CC1=CC(=O)C(C(C)C)=CC1=O`, 81.2% (inactive); for `CC1OC(OC2C(OC3C(O[C@H]4CC[C@@]5(C)C(CC[C@]6(C)C5C(=O)CC5=C7CC(C)(C)CC(O)[C@]7(C)CC[C@]56C)C4(C)C)OC(C(=O)O)C(O)C3O)OCC(O)C2O)C(O)C(O)C1O` (stereo not given in full), 77.2% [at 9.25 µM] (inactive).
Same read-out and setting: the same measure for `CC1=CC(=O)[C@]2(O[C@@H]3O[C@@H](C)[C@H](O)[C@@H](O)[C@H]3O)C=CO[C@@H](O[C@@H]3O[C@H](CO)[C@@H](O)[C@H](O)[C@H]3O)[C@H]12`: 73.2% [at 17.3 µM] (inactive); for `C=CC1(C)CC(O)C2(CCC3C(C)(C(=O)O)CCCC3(C)C2=O)C1` (stereo not given): 53.4% (inactive); for `C=C[C@H]1[C@H](O[C@@H]2O[C@H](CO)[C@@H](O)[C@H](O)[C@H]2O)OC=C(C(=O)OC)[C@H]1CC=O`: 97.8% (inactive).
For `C=C(CC/C=C(\C)C(=O)O)C1(O)CC=C(C)CC1` (stereo not given), the “viability (% of control)” value was 79.6% (inactive).
Same read-out and setting: the same measure for `CC/C=C/CC1=C(CCCCCCCC(=O)O)CCC1=O`: 59.7% (inactive).
Regarding `COc1ccccc1CC(C(=O)O)N(C)C(=O)c1ccccc1` (stereo not given), the “viability (% of control)” value was 73.7% (inactive).
As to `CC(=O)/C=C/C1(O)C(C)(C)CC(O)CC1(C)O` (stereo not given), the “viability (% of control)” value was 67.4% (inactive).
Still for that read-out and setting: for `CC(=O)O[C@H]1C[C@@](O)(C(C)C)C2[C@@H](OC(=O)c3ccc(O)cc3)C[C@@]3(C)O[C@H]3C[C@]21C` (stereo not given in full) the value was 46.7% [at 17.3 µM] (inactive); for `C[C@@H]1O[C@@H](O[C@H]2[C@H](O)[C@@H](O)[C@H](OC(=O)[C@]34CCC(C)(C)C[C@H]3C3=CCC5[C@@]6(C)CC[C@H](O[C@@H]7O[C@H](C(=O)O)[C@@H](O)[C@H](O)[C@H]7O)C(C)(C)C6CC[C@@]5(C)[C@]3(C)CC4)O[C@@H]2CO)[C@H](O)[C@H](O)[C@H]1O` (stereo not given in full), 72.1% [at 9.25 µM] (inactive).
The same measure, in the same setting: for `COc1ccc(C2(O)c3c(ccc4c3OC(C)(CCC=C(C)C)C=C4)NC(=O)C2OC)cc1` (stereo not given) the value was 25.5% [at 17.3 µM] (inactive); for `CC(C)c1c(NC(=O)Nc2ccc(Cl)cc2)c(=O)n(-c2ccccc2)n1C`, 61.4% (inactive).
Regarding `CC(N)C1CCC(C(=O)Nc2ccncc2)CC1` (stereo not given), the “viability (% of control)” value is 65.8% (inactive).
Still for that read-out and setting: for `CC/C=C\[C@H](O)[C@H](O)C1=C(C)C(=O)[C@]2(O1)C(=O)N[C@@](OC)(C(=O)c1ccccc1)[C@@H]2O` the value was 86.6% [at 17.3 µM] (inactive); for `CCC(=O)O[C@H]1C(C)(C)[C@H]([C@@H](O)C(=O)OC)[C@]2(C)C(=O)[C@@]1(O)[C@H]1O[C@]13C1CC(=O)O[C@@H](c4ccoc4)[C@]1(C)CCC32` (stereo not given in full), 30.2% [at 17.3 µM] (inactive).
On the same count and under the same terms, for `CC1(C)CCC2(C(=O)OC3OC(COC4OC(CO)C(O)C(O)C4O)C(O)C(O)C3O)CCC3(C)C(=CCC4C5(C)CCC(O)C(C)(C(=O)O)C5CCC43C)C2C1O` (stereo not given) the value was 83.4% [at 9.25 µM] (inactive); for `CCOc1nc(NC(=O)Cc2cc(OC)ccc2OC)cc(N)c1C#N`, 93.1% (inactive); for `O=S1(=O)CCN(Cc2cc(NCC3CCOCC3)c3[nH]c(-c4ccccc4)cc3c2)CC1`, 3.26% (inactive).
Still for that read-out and setting: for `C=CC(C)(O)CC/C=C(\C)C(=O)OC1CC2(C(=O)O)CCC3(C)C(=CCC4C5(C)CCC(OC6OC(COC7OCC(O)C(O)C7O)C(O)C(OC7OCC(O)C(O)C7O)C6OC6OC(CO)C(O)C(O)C6OC6OCC(O)C(O)C6O)C(C)(C)C5CCC43C)C2CC1(C)C` (stereo not given) the value was 73.5% [at 9.25 µM] (inactive); for `CCC1OC(=O)C(C)CC(C)C(=O)/C(C)=C/C(C)C(=O)/C=C/C1(C)O` (stereo not given), 68.1% (inactive).
As for `COc1cc2nc(C3CC3)nc(N3CCN(c4ccccc4OC)CC3)c2cc1OC`, the Potency is 16.4 µM (active).
Take `Cc1ccc(OC[C@H](O)[C@H](C)NC(C)C)c2c1CCC2`: the “viability (% of control)” value was 63.1% (inactive).
In the case of `COc1ccc(CCC(=O)c2c(O)cc(O)cc2O[C@@H]2O[C@H](CO)[C@@H](O)[C@H](O)[C@H]2O)cc1`, the Potency is 7.96 µM (active).
Same read-out and setting: for `C=C1CC[C@H]2C(=C)CC[C@H]3C(=C)C(=O)O[C@@H]3[C@@H]12` the value was 4.11 µM (active).
For `COC(=O)C1=CO[C@@H](O[C@@H]2O[C@H](COC(=O)/C=C/c3cc(OC)c(O)c(OC)c3)[C@@H](O)[C@H](O)[C@H]2O)[C@@H]2C(CO)=CC[C@H]12`, the “viability (% of control)” value is 77.3% [at 17.3 µM] (inactive).
`C=CC(C)(C)c1[nH]c2ccccc2c1C1=C(O)C(=O)C(c2c[nH]c3c(CC=C(C)C)cccc23)=C(O)C1=O`: the Potency was 18.4 µM (active).
Turning to `COc1cc(/C=C/CO)ccc1O[C@@H]1O[C@H](CO)[C@@H](O)[C@H](O)[C@H]1O`, the “viability (% of control)” value is 75.9% (inactive).
With `CC(C)C[C@H](CC(=O)NO)C(=O)N[C@@H](Cc1ccc2ccccc2c1)C(=O)N[C@@H](C)C(=O)NCCN`, the “viability (% of control)” value is 82.2% (inactive).
Same read-out and setting: for `C[C@H]1[C@H](C)CC[C@]2(C(=O)OC3OC(CO)C(O)C(O)C3O)CC[C@]3(C(=O)O)C(=CCC4[C@@]5(C)CC[C@H](O[C@@H]6O[C@@H](C)[C@H](OC7OC(CO)C(O)C(O)C7O)[C@@H](O)[C@H]6O)C(C)(C)C5CC[C@]43C)[C@H]12` (stereo not given in full) the value was 80.8% [at 9.25 µM] (inactive); for `Cc1nc2cc(-c3cc(F)cc(C#N)c3)ccc2s1`, 72.5% (inactive).
`O=C1c2ccccc2C(=O)c2c1ccc(O)c2O`: the Potency is 9.44 µM (active).
With `N[C@@H](Cn1ccc(=O)c(O)c1)C(=O)O`, the viability (% of control) was 88% [at 4.97 µM] (inactive).
On the same count and under the same terms, for `C[C@H]1C[C@H]2[C@@H]3CCC4=CC(=O)C=C[C@]4(C)[C@@]3(F)[C@@H](O)C[C@]2(C)[C@@]1(O)C(=O)COP(=O)(O)O` the value was 97.6% (inactive).
As to `CC1(C)CCCC2(C)C1C(OC(=O)/C=C/C=C/C=O)C=C1COC(=O)C12O` (stereo not given), the Potency is 5.02 µM (active).
`CC(=O)[C@H]1CC[C@H]2[C@@H]3CC=C4C[C@@H](OS(=O)(=O)O)CC[C@]4(C)[C@H]3CC[C@]12C`: the “viability (% of control)” value was 75.2% (inactive).
In the case of `CC(=O)NC1C(OC(C)(C)C2CCC3(C)C=C(C4CCC5C4(C)CC(O)C4OC(C(C)(C)O)CCC45C)CCC3O2)OC(CO)C(O)C1O` (stereo not given), the Potency is 1.93 µM (active).
In the case of `CC1=CC(=O)CC(C)(C)C1CCC(C)OC1OC(COC(=O)c2cc(O)c(O)c(O)c2)C(O)C(O)C1O` (stereo not given), the “viability (% of control)” value is 72.8% [at 17.3 µM] (inactive).
